Assay results reported in the antibiotic and cytotoxicity screens of Wong et al. (2023).
Screen size: about 39,000 compounds; about 3,300 (8.5%) were called active. Many of the other results were omitted from the sample, so actives are more common in it than they were.

Each molecule was assayed on HepG2 (assay: cytotoxicity call (relative viability < 0.9)). Details: 10 µM.

| Compound | cytotoxicity call |
| --- | --- |
| CO[C@@H]1[C@@H](O[C@@H]2O[C@H](C)[C@@H](O[C@H]3C[C@@](C)(O)[C@@H](OC(=O)CC(C)C)[C@H](C)O3)[C@H](N(C)C)[C@H]2O)[C@@H](CC=O)C[C@@H](C)[C@@H](O)/C=C/C=C/CC(C)OC(=O)C[C@H]1OC(C)=O (stereo not given in full) | active |
| CCS(=O)(=O)N1CC[C@]2(CC1)CN([C@@H](CO)c1[nH]c3cc(ccc3c12)OC)C(=O)c1ccc(cc1)F | inactive |
| Cc1noc(C)c1S(=O)(=O)Nc1ccc2c(c1)C(=O)N([C@@H](C)CO)C[C@@H](C)[C@@H](CN(C)C)OCCCC[C@H](C)O2 | inactive |
| CN(C)CC#Cc1ccc([C@@H]2[C@H](CO)N3C(=O)CN(C(=O)CN(C)C)C[C@@H]23)cc1 | inactive |
| Cc1ccc(N2C(=O)C(=O)NC2=S)cc1 | inactive |
| Cc1ccc(S(=O)(=O)Nc2ccc3c(c2)C(=O)N([C@H](C)CO)C[C@@H](C)[C@@H](CN(C)C(=O)Nc2ccccc2)OCCCC[C@H](C)O3)cc1 | inactive |
| OC[C@H]1CC[C@@H]2O[C@H](CCc3ccc(C#Cc4ccccc4)cc3)[C@@H](n3cc(-c4ccccc4)nn3)C[C@@H]2O1 | active |
| NCC1OC(OC2C(N)CC(N)C(OC3OC(CO)C(O)C(N)C3O)C2O)C(N)CC1O (stereo not given) | inactive |
| COc1ccc(NC(=O)Nc2ccc3c(c2)C(=O)N([C@@H](C)CO)C[C@H](C)[C@H](CN(C)S(=O)(=O)c2ccc(OC)cc2)OCCCC[C@@H](C)O3)cc1 | inactive |
| COc1cccc(C(=O)Nc2ccc3c(c2)C(=O)N(C)[C@H]2CC[C@H](CC(=O)NCC(F)(F)F)O[C@H]2CO3)c1 | inactive |
| C[C@@H]1CN([C@H](C)CO)C(=O)Cc2cc(NS(=O)(=O)c3cn(C)cn3)ccc2O[C@@H]1CN(C)C(=O)NC1CCCCC1 | inactive |
| C[C@@H]1CCCCO[C@H](CN(C)S(=O)(=O)c2cn(C)cn2)[C@@H](C)CN([C@H](C)CO)C(=O)c2cc(NC(=O)c3ccncc3)ccc2O1 | inactive |
| C[C@@H]1O[C@@H](O[C@H]2[C@H](O[C@H]3[C@H](O)[C@@H](O[C@@H]4O[C@H](CO)[C@@H](O)[C@H](O)[C@H]4O)[C@H](O[C@H]4CC[C@]5(C)[C@H]6CC[C@]78OC[C@@]9(CCC(C)(C)C[C@@H]97)[C@H](O)C[C@@]8(C)[C@]6(C)CC[C@H]5C4(C)C)O[C@@H]3C(=O)O)O[C@H](CO)[C@H](O)[C@@H]2O)[C@H](O)[C@H](O)[C@H]1O | active |
| OC[C@@H]1CCCO1 | inactive |
| N[C@@H](COCc1ccccc1)C(=O)O | inactive |
| COc1ccc(S(=O)(=O)N(C)C[C@@H]2Oc3c(NC(=O)C4CC4)cccc3C(=O)N([C@H](C)CO)C[C@H]2C)cc1 | inactive |
| O=C(CCCCCCC(=O)Nc1ccccc1)NO | active |
| C[C@@H]1CN([C@H](C)CO)C(=O)c2cc(NC(=O)Nc3ccc(C(F)(F)F)cc3)ccc2O[C@H]1CN(C)CC1CCCCC1 | active |
| C[C@@H]1CN([C@H](C)CO)C(=O)c2cc(NC(=O)Nc3ccc4c(c3)OCO4)ccc2O[C@@H](C)CCCCO[C@H]1CN(C)Cc1ccc2c(c1)OCO2 | inactive |
| C[n+]1ccc(/C2=C3\C=CC(=N3)/C(c3cc[n+](C)cc3)=c3/cc/c4[n]3[Fe][n]3c2ccc3/C(c2cc[n+](C)cc2)=C2/C=CC(=N2)\C=4c2cc[n+](C)cc2)cc1 | active |

| Compound | cytotoxicity call |
| --- | --- |
| C[C@@H]1CN([C@@H](C)CO)C(=O)c2cc(N(C)C)ccc2O[C@@H](C)CCCCO[C@H]1CN(C)C(=O)CCCN(C)C | inactive |
| C[C@H]1O[C@@H](O[C@H]2CC[C@@]3(C)[C@@H](CC[C@@]4(C)[C@@H]3CC=C3[C@H]5C[C@](C)(C(=O)O)CC[C@]5(C(=O)O[C@H]5O[C@@H](CO)[C@@H](O)[C@@H](O)[C@@H]5O)CC[C@@]34C)[C@@]2(C)CO)[C@@H](O)[C@@H](O[C@H]2O[C@@H](CO)[C@@H](O)[C@@H](O)[C@@H]2O)[C@@H]1O | inactive |
| Cc1cc(C(=O)NCc2cc3n(n2)CCN(S(C)(=O)=O)C3)nc(C)n1 | inactive |
| COc1ccc2c(c(Br)c(C(=O)O)n2CCCOc2cccc3ccccc23)c1-c1ccccc1C | inactive |
| CCCNC(=O)N[C@@H]1C=C[C@H](CC(=O)N2CCN(C)CC2)O[C@@H]1CO | inactive |
| O=C(C[C@@H]1C=C[C@@H](NC(=O)Nc2ccc3c(c2)OCO3)[C@@H](CO)O1)NCCCN1CCOCC1 | inactive |
| O=C(CO)c1ccccc1 | inactive |
| OCCN1CCN(c2ncnc3c2ncn3[C@H]2CN(Cc3ccccc3)C[C@@H](CO)O2)CC1 | inactive |
| C[C@H]1CN([C@@H](C)CO)C(=O)Cc2cc(NS(=O)(=O)c3cn(C)cn3)ccc2O[C@@H]1CN(C)Cc1ccccc1 | inactive |
| CC1CCC2(OC1)OC1CC3C4CC=C5CC(O)CCC5(C)C4CCC3(C)C1C2C (stereo not given) | inactive |
| Cc1cc(C(=O)Nc2cccc3c2O[C@H](CN(C)Cc2ccc4c(c2)OCO4)[C@@H](C)CN([C@H](C)CO)C3=O)n(C)n1 | inactive |
| C[C@H]1CN([C@@H](C)CO)C(=O)Cc2cc(NC(=O)CCCCCC(=O)Nc3ccccc3N)ccc2O[C@H]1CN(C)C(=O)Nc1cccc2ccccc12 | inactive |
| C[C@@H]1CCCCO[C@H](CN(C)Cc2ccc(C(=O)O)cc2)[C@H](C)CN([C@H](C)CO)C(=O)c2cc(NS(=O)(=O)c3ccc(F)cc3)ccc2O1 | inactive |
| Nc1ncnc2c1ncn2[C@H]1C[C@H](O)[C@@H](CO)O1 | inactive |
| C[C@H]1CN([C@@H](C)CO)C(=O)c2cccc(NS(=O)(=O)c3ccc(F)cc3)c2O[C@@H]1CN(C)Cc1ccc(-c2ccccc2)cc1 | inactive |
| C[C@@H]1CCCCO[C@H](CN(C)Cc2ccc(C(F)(F)F)cc2)[C@H](C)CN([C@H](C)CO)C(=O)c2cc(NC(=O)Nc3ccccc3)ccc2O1 | active |
| C=CCC[C@@H](Cc1ccc(F)cc1)C(=O)O[C@@H](CNC(=O)[C@@H](CC=C)CC(=O)N[C@H](CO)Cc1ccccc1)c1ccccc1 | active |
| C=C1C[C@@]23CC[C@@H]4[C@@](C)(CCC[C@@]4(C)C(=O)OC)[C@H]2CC[C@@H]1C3 | inactive |
| O=C(CCCCCNC(=O)OCCCCO[C@@H]1C[C@H](C2CCCCC2)C=C(C(=O)N2CCOCC2)O1)NO | inactive |
| C[C@@H]1CN([C@@H](C)CO)C(=O)c2c(c3ccccc3n2C)-c2ccccc2CO[C@H]1CN(C)Cc1ccc(C(F)(F)F)cc1 | inactive |
